# Laboratory results as given in ChEMBL document CHEMBL3988442, “University of Dundee, Small-Polar-MMV Screening Library” (2021).
# Out of some 69,000 compounds screened, about 1,000 (1.4%) showed an effect of 50% or more. This is one part of a sample in which strong results are shown more often than they occur.
# Test system: Leishmania donovani
# Test: Leishmania intramacrophage assay
# Type: functional, organism-based
# Parameters: scale not given: in the data most compounds retested in dose-response had high values
structure (smiles),measurement,setting,value
O=C(CSC1=NS(=O)(=O)c2cc(F)ccc2N1)Nc1ccc(Cl)cc1,Percent Effect,"30.3 µM, […]",3.738%
O=C(CSC1=NS(=O)(=O)c2cc(F)ccc2N1)c1ccc(Cl)cc1,Percent Effect,"30 µM, 30.03 µM",37.27%
O=S1(=O)N=C(SCc2ccc(Cl)cc2)Nc2ccc(F)cc21,Percent Effect,"30 µM, 30.03 µM",63.48%
CC(C)(C)c1cn(CC2CCCN(c3cnc4ccccc4n3)C2)nn1 (configuration not stated),Percent Effect,"30.3 µM, […]",23.01%
NC(=O)CN1CCC2(CC1)CC(=O)c1ccc3ccccc3c1O2,Percent Effect,"30.3 µM, […]",11.62%
CN(C)C(=O)CN1CCC2(CC1)CC(=O)c1ccc3ccccc3c1O2,Percent Effect,"30.3 µM, […]",36.93%
CCOC(=O)CN1CCC2(CC1)CC(=O)c1ccc3ccccc3c1O2,Percent Effect,"30.3 µM, […]",52.56%
Cc1nc(NC(=O)C2(C)CN(C)CCO2)sc1C.Cl (configuration not stated),Percent Effect,"30.3 µM, […]",1.58%
Cc1nc(Nc2nnc(C)s2)cc(C2CCCN2)n1.Cl (configuration not stated),Percent Effect,"30.3 µM, […]",-1.301%
Cc1nc(Nc2ncc(C)s2)cc(C2CCCN2)n1.Cl (configuration not stated),Percent Effect,"30.3 µM, […]",56.27%
Cc1nc(Nc2nccs2)cc(C2CCCN2)n1.Cl (configuration not stated),Percent Effect,"30.3 µM, […]",34.17%
CCOc1c(Cl)cc(/C=C/c2ncc(C(=O)O)s2)cc1OC,Percent Effect,30 µM,26.63%
COc1cc(/C=C/c2ncc(C(=O)O)s2)cc(Cl)c1OC,Percent Effect,30 µM,-16.83%
COc1cc(/C=C/c2ncc(C(=O)O)s2)cc(Cl)c1O,Percent Effect,"30 µM, 30.03 µM",50.87%
O=C1CNc2ncnc(Nc3cccc(Cn4cccn4)c3)c2N1,Percent Effect,"30.3 µM, […]",32.36%
O=C(Nc1ccccc1OCCc1ccccn1)N1CCOCC(O)C1 (configuration not stated),Percent Effect,"30.3 µM, […]",34.91%
O=C(Nc1ccccc1OCCc1ccccn1)N1CC[C@@H](O)C1,Percent Effect,"30.3 µM, […]",-41.47%
O=C(Nc1ccccc1OCCc1ccccn1)N1CCOCC1,Percent Effect,"30.3 µM, […]",51.44%
CC(C)CN1C(=O)C2(CCN(Cc3ccoc3)C2)c2ccccc21.O=C(O)C(F)(F)F (configuration not stated),Percent Effect,"30.3 µM, […]",-1.91%
O=C(O)C(F)(F)F.c1cnc(N2CCC3(CC2)CN(CC2CC2)c2ccccc23)nc1,Percent Effect,"30 µM, 30.03 µM",24.73%
O=C(O)C(F)(F)F.O=C(O)C(F)(F)F.OCCN1CC2(CCN(CC3CC3)CC2)c2ccccc21,Percent Effect,"30.3 µM, […]",75.39%
CC(C)CN1C(=O)C2(CCN(CC3CCOCC3)C2)c2ccccc21.O=C(O)C(F)(F)F (configuration not stated),Percent Effect,"30.3 µM, […]",64.12%
CC(C)CN1C(=O)C2(CCN(Cc3cccs3)C2)c2ccccc21.O=C(O)C(F)(F)F (configuration not stated),Percent Effect,"30.3 µM, […]",1.991%
O=C(O)C(F)(F)F.O=C1CC2(CCN(CC3CCOC3)CC2)c2ccccc2N1CC1CC1 (configuration not stated),Percent Effect,"30.3 µM, […]",8.748%
OC1(CN2CCCC2)COCCN(c2nccs2)C1 (configuration not stated),Percent Effect,"30.3 µM, […]",-9.416%
COCC1CN(S(=O)(=O)N(C)C)Cc2cnn(CC3CCCC3)c21.O=C(O)C(F)(F)F (configuration not stated),Percent Effect,"30.3 µM, […]",-10.54%
Cc1ccc(F)c(NC(=O)CCC(=O)N(C)Cc2cc(C3CC3)[nH]n2)c1,Percent Effect,"30.3 µM, […]",5.303%
COc1ccccc1CC(=O)NC(CC(=O)O)c1ccc(C)cc1 (configuration not stated),Percent Effect,"30.3 µM, […]",-0.7929%
COc1ccccc1Oc1ncccc1CNC(=O)CN1CCCC1=O,Percent Effect,"30.3 µM, […]",15.35%
Cc1cc(NC(=O)NCc2cccnc2OC(C)C)no1,Percent Effect,"30.3 µM, […]",23.81%
O=C(O)C(F)(F)F.O=C(O)C(F)(F)F.c1ccc(CN2CCc3nnc(CN4CCCCC4)n3CC2)nc1,Percent Effect,"30 µM, 30.03 µM",-31.83%
Cc1cc(N2C[C@H](C3CC3)[C@@H](N)C2)nc(N2CCCCC2)n1,Percent Effect,"30.3 µM, […]",55.81%
CCc1cc(N2C[C@H](C3CC3)[C@@H](N)C2)nc(N2CCCC2)n1,Percent Effect,"30.3 µM, […]",72.46%
CC(C)Oc1cc(N2C[C@H](C3CC3)[C@@H](N)C2)nc(N)n1,Percent Effect,"30.3 µM, […]",15.53%
CNc1cc(C)nc(N2C[C@@H](C(=O)O)[C@H](C3CC3)C2)n1,Percent Effect,"30.3 µM, […]",1.34%
N[C@H]1CN(Cc2cnc(N3CCCC3)nc2)C[C@@H]1C1CC1,Percent Effect,"30.3 µM, […]",17.06%
CNc1cc(C)nc(N2C[C@H](C3CC3)[C@@H](N)C2)n1,Percent Effect,"30.3 µM, […]",66.39%
CNc1cc(C)nc(N2C[C@H](NC(=O)C3CCOCC3)[C@@H](C3CC3)C2)n1,Percent Effect,"30.3 µM, […]",-19.84%
CCc1cc(N2C[C@H](C3CC3)[C@@H](N)C2)nc(N2CCOCC2)n1,Percent Effect,"30.3 µM, […]",29.17%
Cc1cc(C)nc(N2CCC(OCCN3CCCCC3)C2)n1 (configuration not stated),Percent Effect,"30.3 µM, […]",-14.11%
Nc1cc2c(nn1)CCN(C(=O)c1ccc(-c3ccco3)[nH]c1=O)C2,Percent Effect,"30.3 µM, […]",9.211%
O=c1cc(C2CCNCC2)nc(CCCc2ccccc2)[nH]1,Percent Effect,"30.3 µM, […]",27.29%
Cc1cc(NC(=O)CN2CCn3c(nnc3C(C)C)C2)n(C)n1,Percent Effect,30 µM,-15.63%
Cc1nsc(N2CCCN(C(=O)NCc3cc(C)on3)CC2)n1,Percent Effect,"30.3 µM, […]",8.411%
CN(CCNc1ncc2c(n1)CCN2c1ccccc1)S(C)(=O)=O,Percent Effect,"30.3 µM, […]",14.06%
Cc1cnn(CCC(=O)N2CCCC(c3cc(C(N)=O)[nH]n3)C2)c1 (configuration not stated),Percent Effect,"30 µM, 30.03 µM",2.466%
COc1ccccc1CC(=O)N1CCC(OCc2cccnc2)CC1,Percent Effect,"30.3 µM, […]",5.945%
Cc1ccccc1SC1CCN(C(=O)[C@@H]2C[C@@H](N)CN2)CC1,Percent Effect,"30.3 µM, […]",56.56%
Cc1ccccc1SC1CCN(C(=O)[C@H]2[C@@H]3CNC[C@@H]32)CC1,Percent Effect,"30.3 µM, […]",68.53%
Cc1ccccc1SC1CCN(C(=O)C2CNCC(=O)N2)CC1 (configuration not stated),Percent Effect,"30.3 µM, […]",24.39%
Cc1ccccc1SC1CCN(C(=O)C2CNC(=O)N2)CC1 (configuration not stated),Percent Effect,"30.3 µM, […]",-12.93%
Cc1ccccc1SC1CCN(C(=O)CCCS(N)(=O)=O)CC1,Percent Effect,"30.3 µM, […]",28.86%
